FadD28 binding: inhibitors of FadD28 bisubstrate probe binding, primary screen, biochemical, fluorescence polarization, single point. inhibition, % at 12.5 µM. actives 0.22% (n = 360,000). Mycobacterium tuberculosis FadD28 fatty-acid-AMP ligase. AID 588549, 2011; in the data active = inhibition above about 8.5%, passing the limit was not always enough
UGM FP inh: M. tuberculosis UGM enzyme inhibitors, primary screen, biochemical, fluorescence polarization, single point. actives 0.06% (n = 320,000). purified UGM, fluorescence polarization probe displacement. UDP-galactopyranose mutase (Mycobacterium tuberculosis (strain ATCC 25618 / H37Rv)), …. AID 504406, 2011. inhibition, % at 10 µM; in the data active = inhibition above about 10%, passing the limit was not always enough
PrPC surface inh: inhibitors of human cell surface prion protein PrPC, primary screen, cell-based, TR-FRET. TR-FRET read-out. AID 720596, 2013. Major prion protein (Homo sapiens), P04156. inhibition, % at 13.8 µM. actives 0.43% (n = 370,000); in the data active = inhibition above about 24%
PrP 5UTR inh: inhibition of PrP 5' UTR reporter expression; actives 0.35% (n = 340,000); inhibition, % (test concentration not listed); AID 488862, 2010; cell-based PrP 5' UTR mRNA reporter, plate reader; in the data active = inhibition above about 52%
Rv3671c inh: Rv3671c serine protease inhibitors, primary screen, biochemical, fluorescence polarization, M. tuberculosis H37Rv | inhibition, % at 5.96 µM | actives 0.048% (n = 320,000) | P9WHR9; in the data active = inhibition above about 38%;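 note: extracellular domain of Rv3671c used as enzyme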
PriA SSB inh: inhibitors of Klebsiella pneumoniae PriA binding to SSB C-terminal tail, primary screen, biochemical, AlphaScreen; PriA–SSB C-terminal tail interaction (Klebsiella pneumoniae); AlphaScreen SSBct-PriA binding, biotinylated peptide; inhibition, % at 33 µM; actives 0.6% (n = 430,000); AID 1272365, 2023; in the data active = inhibition mostly above about 37%, no sharp cut-off; inactive = mostly below about 20%
PrPC TRFRET cf: confirmation of inhibitors of cell surface human prion protein, confirmation, cell-based, TR-FRET. shares compounds with PrPC surface inh. inhibition, % at 13.8 µM. cell surface PrPC level. actives 65% (n = 1,500); in the data active = inhibition above about 25%
LD9 tox: cytotoxicity in LD9 cells, cytotoxicity control for cell surface PrPc inhibitor project, cell-based, luminescence, high throughput; luminescence viability; actives 29% (n = 1,500); inhibition, % at 13.8 µM; AID 743201, 2013; shares compounds with PrPC surface inh; in the data active = inhibition above about 9.5%
A number is an active result; - = inactive; . = not tested or not shown. An excerpt weighted towards active compounds, which were near 1.2% of everything screened.

SMILES	FadD28 binding	UGM FP inh	PrPC surface inh	PrP 5UTR inh	Rv3671c inh	PriA SSB inh	PrPC TRFRET cf	LD9 tox
COc1ccccc1-c1n[nH]c(=S)n1N	-	-	-	-	-	-	.	.
Cc1nc(SCC(=O)N2CCOCC2)c2c(C)c(C)sc2n1	-	-	-	-	-	-	.	.
CS(=O)(=O)N1CCCC(C(=O)Nc2nc3c(s2)CCc2ccccc2-3)C1 (centres undefined)	.	.	.	.	.	-	.	.
O=C(NCC(O)(c1ccco1)C1CC1)C(=O)Nc1ccc(OC(F)(F)F)cc1 (centres undefined)	.	.	.	.	.	-	.	.
Cc1cc(OCC(C)C)ccc1/C(O)=C1/C(=O)C(=O)N(Cc2cccnc2)C1c1ccncc1 (centres undefined)	-	-	35	-	-	.	54	-
O=C(NCc1ccco1)c1cccc(-c2nnc(-c3ccccc3)o2)c1	-	-	26	-	-	-	-	-
CCCn1c(N)c(C(=O)CSc2nnc(N)s2)c(=O)[nH]c1=O	-	-	42	-	-	-	43	-
CN(C)c1ccc(C(CNC(=O)C(=O)NC2CC2)N2CCCC2)cc1 (centres undefined)	.	.	.	.	.	-	.	.
O=C1C(=O)N(CCCn2ccnc2)C(c2cccc(Br)c2)/C1=C(\O)c1ccc2c(c1)OCCO2 (centres undefined)	-	-	30	-	-	.	43	-
CCc1cccc(CC)c1-n1c(CNC(=O)c2ccc(OC)cc2)nnc1SC(C)CC (centres undefined)	.	.	.	.	.	-	.	.
CCc1ccc(S(=O)(=O)NCCn2cnc(C)c(C)c2=O)s1	.	.	.	.	.	-	.	.
CN(c1ccccc1)S(=O)(=O)c1ccc(NC(=O)c2nc(S(C)(=O)=O)ncc2Cl)cc1	-	-	41.2	-	-	-	93.3	97.8
NC(Cc1ccc(Cl)cc1)c1csc(NC(=O)NCC2CCCCC2)n1 (centres undefined)	-	.	61.1	.	.	.	41.5	-
CCCn1c(N)c(C(=O)CSc2nncs2)c(=O)[nH]c1=O	-	-	55	-	-	-	67	-
CCc1cc2cccc(C)c2nc1SCC(=O)NC1CCCC1	-	-	-	-	-	-	.	.
CCCCC1=CC2=C(c3ccco3)C(=O)C(C)(OC(=O)c3ccc(OC)cc3)C(=O)C2=CN1CCc1ccccn1 (centres undefined)	-	-	25.8	-	-	-	33.3	-
O=C(OCCC12CC3CC(CC(C3)C1)C2)c1ccc(NCc2cc(O)ccc2O)cc1	-	.	28	-	.	-	45	72
COc1ccccc1CNc1nc(Nc2cccc(-c3cnco3)c2)c2sccc2n1	-	.	25	.	.	.	33	35
CCCCCCCCCCCCCCCC[n+]1cccc2ccccc21	16.6	-	40.2	-	-	-	50.5	54.5
Cc1ccccc1Cn1cc(NC(=O)c2cc(-c3ccco3)on2)cn1	-	-	30	-	-	-	-	-
COc1ccccc1-c1nnc(C2CCN(C(=O)Nc3ccc4c(c3)OCO4)CC2)s1	.	.	.	.	.	-	.	.
Nc1ccc(C(=O)N/N=C/c2cn(Cc3ccccc3F)c3ccccc23)cc1	-	-	-	-	.	.	.	.
O=C(NCc1ccncc1)C(=O)Nc1nc(C23CC4CC(CC(C4)C2)C3)cs1	-	-	35	-	-	-	36	-
CC(C)Oc1ccc(C(=O)/C=C2/C(=O)Nc3ccccc32)cc1	-	-	34.3	-	-	-	-	-

Screening results as filed in PubChem BioAssay.
